# High-throughput results: PubChem, National Center for Advancing Translational Sciences (NCATS)
# Most compounds without a hit are left out; they make up all but 0.31% or so of the library.
# TRPV1 PAM – potentiators of human vanilloid receptor 1 (TRPV1). Q8NER1. TRPV1-expressing cells, Fluo-8 calcium influx, capsaicin EC20 potentiation. potentiation, % at 8.33 µM. 320,000 tested, 0.02% active. AID 540277; in the data active = potentiation above about 80%; inconclusive = between about 30% and that limit; note: 0% is about no effect
#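 Cells expressing TRPV1 were dye-loaded with Fluo-8 and read kinetically: 10 s baseline, 3 min after compound (agonist portion), then 2 min after EC20 capsaicin (allosteric enhancer portion). Calcium-bound dye fluorescence at 480/520 nm.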
# TRPML1 inh – human mucolipin-1 channel inhibition. TRPML1-inducible cells, Ca2+ dye fluorescence, FDSS; active compounds read low; inhibition of EC80 agonist-evoked calcium signal. Q9GZU1. activity change, negative = inhibition, % (no concentration beside the values). 390,000 tested, 0.02% active; in the data active = activity change below about -50%; inconclusive = between about -30% and that limit;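 note: stimulus is agonist 54-4 at its EC80 concentration; % is set by controls: 0 for no effect and ±100 for the full control effect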
#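 Tet-induced TRPML1-DL cells loaded with Ca8 no-wash calcium dye were read kinetically on FDSS. Compound addition was followed by EC80 agonist 54-4 (4 uM final); inhibition was read over 110 s.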
# TRPML1 ag – human mucolipin-1 channel agonism. activation, % (no concentration beside the values). TRPML1-expressing cells, Ca2+ dye fluorescence, FDSS. 410,000 tested, 0.12% active; in the data active = activation above about 50%; inconclusive = mostly about 30% to 49%; note: 0% is about no effect
#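 Tet-induced TRPML1-DL cells, 1,500 per well, cultured overnight, were loaded with a no-wash Ca2+ dye for 45–90 min. Calcium fluorescence was recorded on the FDSS for 110 s after compound addition, before the EC80 agonist (4 uM 54-4) was added.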
# TRPV1 ag – human TRPV1 agonism; Q8NER1; TRPV1-expressing cells, Fluo-8 calcium influx, agonist mode; activation, % at 8.33 µM; 320,000 tested, 0.19% active; in the data active = activation above about 80%; inconclusive = between about 30% and that limit; note: 0% is about no effect
#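 TRPV1-expressing cells were cultured overnight at 35.5C and loaded with Fluo-8 calcium dye for 40 to 90 min at room temperature. After a 10 s baseline, compound was added and calcium influx was read kinetically for 3 min (ex 480/em 520 nm).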
# Numbers without * were called inactive; ? = inconclusive; / = no result given.
SMILES,TRPV1 PAM,TRPML1 inh,TRPML1 ag,TRPV1 ag
CN(C)c1ccc(/C=C/C(=O)c2cccc(Br)c2)cc1,2,-2,0,87*
Oc1ccc(Cl)cc1C1C=C(c2ccc3c(c2)OCO3)NC(c2ccc(Cl)cc2)N1 (configuration not stated),/,/,3,/
O=C(NCc1ccccn1)C(=O)NCc1ccccn1,97*,2,-1,-15
CSC1=NSC2=NC(=O)/C(=C\c3cccs3)C(=N)N12,6,-9,0,1
Cc1nc(Nc2cccc(O)c2)c2oc3ccccc3c2n1,-29,11,5,15
CC1CCN(C(=O)/C=C/c2ccc(C(C)(C)C)cc2)CC1,-11,-11,3,89*
Cc1ccc([N+](=O)[O-])c(C(=O)N/N=C/c2cccs2)c1,20,23,-1,83*
CC(C)n1cc(C(=O)c2ccccc2O)cc(C#N)c1=O,9,11,0,-1
CSCc1ccc(C(=O)N2CCCC(Nc3ccc(F)cc3)C2)o1 (configuration not stated),1,9,-1,84*
CCOC(=O)c1ccc(NC(=O)NCc2ccccc2OC)cc1,16,3,0,84*
S=c1[nH]nc(-c2ccccn2)n1/N=C/c1ccc(Br)s1,5,-30,78*,-1
COc1ccc(NC(=O)N2CCN3CCCCC3C2)cc1OC (configuration not stated),/,-51*,1,/
O=C1CCC/C(=N/NC(=O)c2sc3ccccc3c2Cl)C1,15,-7,58*,23
Cc1ccc(S(=O)(=O)N(C)c2ccc(C)c([N+](=O)[O-])c2)cc1,80*,29,2,-6
Cc1cc(=O)n(-c2ccc(Cl)cc2)c(=O)[nH]1,22,3,0,-1
O=C(c1ccc(C(F)(F)F)cc1)C1CCCN(C(=O)CCc2ccncc2)C1 (configuration not stated),-14,1,0,87*
Fc1ccc(CNC(=S)NCc2ccccc2)cc1,-4,23,1,84*
COc1ccc(-n2c(=O)c3c(c4cc(OC)ccc4n3C)n(Cc3cc(C)ccc3C)c2=O)cc1,/,4,0,/
CC(C)(C)n1ncc2c(=O)n(Cc3cccc(-c4cccs4)c3)cnc21,/,23,1,/
C[C@H]1CN([C@@H](C)CO)C(=O)CCCn2nncc2CO[C@H]1CN(C)S(=O)(=O)c1cccc(F)c1,/,-65*,0,/
CN(C)c1ccc(/C=C/c2cc3ccccc3cn2)cc1,/,/,-1,/
CC[N+](CC)(CC)c1ccc(/C=C/c2ccc3ccccc3n2)cc1,/,/,-1,/
Cc1ccc(C)n1-c1c(C(=O)NCCCN2CCN(c3ccc(F)cc3)CC2)sc2ncccc12,/,-12,0,/
COc1cccc(NC(=O)c2ccc(S(=O)(=O)NCc3cccnc3)cc2)c1,3,18,-2,2
O=C(NCC1(c2ccccc2)CCCC1)c1ccc(Br)o1,-16,-16,70*,?
SMILES,TRPV1 PAM,TRPML1 inh,TRPML1 ag,TRPV1 ag
COc1cccc(Nc2nc(C)nc3c2oc2ccccc23)c1,-6,-7,3,80*
Cc1ncnc2nc[nH]c12,/,/,0,/
CN(C)c1ccc(/C=C2/CCCc3c2nc2ccccc2c3C(=O)O)cc1,/,/,5,/
Cc1ccc(S(=O)(=O)N2C[C@H]3C(=O)C[C@@H](c4ccccc4)N(S(=O)(=O)c4cccc(C)c4)[C@H]3C[C@H]2c2ccccc2)cc1,/,-22,3,/
CC(=O)Nc1nonc1-c1nnc(SCC(=O)N(C)c2ccccc2)n1C,/,-17,0,/
CSC1=NSC2=NC(=O)/C(=C/c3coc4ccccc4c3=O)C(=N)N12,1,-10,77*,?
Cc1nc2c(cnn2-c2ccccc2Cl)c(=O)n1-c1ccc(C(C)C)cc1,?,-11,94*,0
COc1ccccc1N1CCN(C(=O)c2cnn(-c3ccc(C)c(C)c3)c2C2CCN(C(=O)OC(C)(C)C)CC2)CC1,/,-10,59*,/
CCCOC(=O)C1=C(C)CS[C@@H]2[C@H](NC(=O)COc3ccccc3)C(=O)N12,/,/,-1,/
CC(C)(C)n1ncc2c(=O)n(Cc3cccc(C#N)c3)cnc21,/,0,0,/
O=S1(=O)CCO[C@H]2CCCC[C@@H]2N1Cc1ccc(Cl)cc1,/,/,-1,/
CCCCN(CCCC)C(=O)CN(C)S(=O)(=O)c1ccc2c(c1)c(=O)n(C)c(=O)n2C,/,-2,-1,/
